Source: PubChem BioAssay (National Center for Advancing Translational Sciences (NCATS))
Shown are actives, neighbours in structure and some others; about 17% of the full set was active somewhere.
TGFb SMAD3 inh – qHTS for Inhibitors of TGF-b; HepG2 CAGA-GFP TGF-b/SMAD3 reporter, GFP fluorescence, 18 h; TGF-beta stimulated, 500 pg/mL final; Potency, µM (highest dose often 46.1 µM), actives largely listed as inhibitors; 1.2% of 410,000 active; AID 588855, 2011; note: nearly all actives have a fitted effect of over 65% in size
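GFP signal (ex488/em500-530) from TGF-beta-stimulated HEPG2 CAGA-GFP cells, 500 pg/mL final, 18 h at 37 degrees C in DMEM plus 1% FBS, normalized to unstimulated and DMSO-stimulated controls.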
HepG2 tox – qHTS for Inhibitors of TGF-b: Cytotox Counterscreen | HepG2 CAGA-GFP viability, ATP luminescence, 18 h | Potency, µM (doses to about 46.1 µM), hits mostly cytotoxic | 0.76% of 410,000 active | AID 588856, 2011
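CellTiter-Glo luminescence gave cytotoxicity after 18 hours at 37 degrees C. The cells were HepG2 CAGA-GFP in 1% FBS DMEM, stimulated with 500 pg/mL TGF-beta after compound addition. %Activity was normalised to no-cell wells (complete cell-killing) and DMSO (no toxicity), and curves were fitted and classified.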
HT1080 IDH1KD tx – qHTS for induction of synthetic lethality in tumor cells producing 2HG: qHTS for the HT-1080-IDH1KD cell line | HT-1080 IDH1 knockdown viability, ATP luminescence, 48 h | Potency, µM (series often up to 46.1 µM), most hits filed as cytotoxic | 2% of 360,000 active
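HT-1080-IDH1KD cells (IDH1 knocked down), 750/well in RPMI with 5% FBS, treated with compound 48 h at 37 degrees C. Viability by CellTiter-Glo luminescence, normalised to DMSO and no-cell wells; concentration-response curves classed.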
HT1080-NT tox – qHTS for induction of synthetic lethality in tumor cells producing 2HG: qHTS for the HT-1080-NT fibrosarcoma cell line; 1.6% of 360,000 active; Potency, µM (doses to about 46.1 µM), most hits filed as cytotoxic; HT-1080-NT fibrosarcoma viability, CellTiter-Glo ATP luminescence, 48 h;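 note: NT is the 2HG producing partner of a matched IDH1 knockdown line; nearly all actives have a fitted effect of over 55% in size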
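A 48-hour cytotoxicity screen used HT-1080-NT cells plated 2 hours before compound delivery. ATP-based CellTiter-Glo luminescence measured viability, normalized to DMSO and no-cell controls.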
TDP1 cell CPT – qHTS for Inhibitors of human tyrosyl-DNA phosphodiesterase 1 (TDP1): qHTS in cells in presence of CPT; chicken DT40 Tdp1-/-;hTDP1 cells + 20 nM CPT, ATP luminescence, 48 h; Potency, µM (doses to about 46.2 µM), most hits filed as inhibitors; 12% of 420,000 active; AID 686979, 2013; note: nearly all actives have a fitted effect of over 55% in size
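Chicken DT40 Tdp1-/- cells stably complemented with human TDP1 were seeded at 400 cells/well in medium containing 20 nM camptothecin, exposed to pin-transferred compounds, and grown at 37 °C for at least 48 hr. Viability was read as ATP luminescence.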
DT40 TDP1 no CPT – qHTS for Inhibitors of human tyrosyl-DNA phosphodiesterase 1 (TDP1): qHTS in cells in absence of CPT | DT40 Tdp1-/- hTDP1 cells, no CPT, ATP luminescence, 48 h | Potency, µM (titrated, usually from 46.2 µM), usual class: inhibitors | 15% of 420,000 active | AID 686978, 2013; note: nearly all actives have a fitted effect of over 55% in size
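No-CPT arm: Tdp1-/-;hTDP1 DT40 cells (400/well) plus compounds, incubated ≥48 hr at 37 °C. Readout CellTiter-Glo luminescence.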
A number is an active result; i = inactive; ? = inconclusive; nt = no result shown; ! = not confirmed by another sample; [ ] = another dose, or the depositor's remark. Calls come from the whole dose curve; as a rule, active = well fitted curve in the direction sought with a large enough effect; inconclusive = small, poorly fitted or top-dose-only effect, or another doubt; inactive = no such curve, though single readings can be large; an effect the other way counts as inactive or inconclusive.

SMILES	TGFb SMAD3 inh	HepG2 tox	HT1080 IDH1KD tx	HT1080-NT tox	TDP1 cell CPT	DT40 TDP1 no CPT
O=C(Nc1ccc2nc(-c3ccco3)c(-c3ccco3)nc2c1)N1CCN(c2ccccn2)CC1	i	i	i	i	13µM	12µM
Cc1ccc(/C=N/NC(=O)CC2N=C(Cc3ccccc3)NNC2=O)cc1 (configuration not stated)	i	i	i	i	i	i
O=c1cnn(-c2ccccc2)c(-c2ccccc2)c1	i	i	?	?	?	18µM
CC(CCCCCCCCC(=O)O)N(CCO)C(=O)OC(C)(C)C (configuration not stated)	i	i	i	i	?	i
CC(CCC(=O)O)C1CCC2C3C(O)CC4CC(O)CCC4(C)C3CC(O)C12C (configuration not stated)	i	i	i	i	i	i
CC(C)(C)NCCC(O)c1cc(C(F)(F)F)nc2c(C(F)(F)F)cccc12 (configuration not stated)	?	i	?	i	20.6µM	16.4µM
CCOC(=O)C[C@H]1c2ccc(C(F)(F)F)cc2S(=O)(=O)N1C(C)(C)C	i	i	i	i	11µM!	?
COc1ccc(C(=O)NCCn2cc(SCc3cc(C)ccc3C)c3ccccc32)cc1	?	i	nt	nt	13µM	?
CCC/C=C1\CCCOC(C(=O)NCc2ccccc2)(C(F)(F)F)C1 (configuration not stated)	i	i	nt	nt	nt	nt
CCc1nc2c(OCCn3cccc3)cccn2c1N(C)C(=O)C1CC1	i	i	i	i	i	?
CC1(C)NC(=O)NC2(C)NC(=O)NC(C)(C)C12 (configuration not stated)	i	i	i	i	i	i
CCOc1cc(Cl)c(S(=O)(=O)n2ccnc2)cc1Cl	i	i	nt	nt	i	i
CCC1CC(C(=O)Nc2ccccc2)C(=O)O1 (configuration not stated)	i	i	i	i	i	i
COc1cccc(CNC(=O)C2CCCN(S(=O)(=O)c3cn(C)cn3)C2)c1 (configuration not stated)	i	i	nt	nt	i	i
CCC(=O)N1c2ccc(S(=O)(=O)CCC(=O)N3CCN(c4ccccc4F)CC3)cc2CC1C (configuration not stated)	i	i	i	i	?	16µM
Cn1cnc(C(=O)NCc2ccccc2)c1C(=O)NCc1ccccc1	i	i	i	i	i	?
Cc1nc(-c2ccccc2)sc1-c1nc(-c2cccnc2)ncc1S(=O)(=O)c1ccccc1	i	i	i	i	i	?
CCOc1ccccc1N(C)C(=O)c1nn(-c2ccc(C)cc2)c(=O)c2c1c1ccccc1n2C	i	i	nt	nt	i	i
Cc1ccc(C(=O)N/C(=C\c2ccc(-c3ccc(Br)cc3)o2)C(=O)NCCCN(C)C)cc1	7.08µM	4.47µM	23.1µM	?	4.61µM	3.26µM
Cc1oc(-c2ccc(Cl)cc2)nc1CN1CCCC(C(=O)NCc2ccc(Cl)cc2)C1 (configuration not stated)	i	i	nt	nt	?	?
CCOc1ccc(/C=N/NC(=S)NC2CC3CCC2C3)cc1 (configuration not stated)	i	i	i	i	?	?
Cc1cccc(C=CC(=O)c2ccccc2)c1	?	i	i	i	?	23.1µM
COc1ccc(OC)c(NS(=O)(=O)c2ccc3c(c2)CCCN3C(=O)C2CCC2)c1	i	i	nt	nt	23µM	?
CCCN(C(=O)Nc1cn(CC(C)C)c(=O)c2ccccc12)c1ccc(F)cc1	i	i	nt	nt	7.31µM	18.4µM
O=C1Nc2ccccc2N(C(=O)c2ccc(-c3ccccc3)cc2)C1c1nc2ccccc2[nH]1 (configuration not stated)	nt	nt	16.4µM	?	?	20.6µM
SMILES	TGFb SMAD3 inh	HepG2 tox	HT1080 IDH1KD tx	HT1080-NT tox	TDP1 cell CPT	DT40 TDP1 no CPT
COc1ccc(-c2nc3ccccn3c2Nc2ccccc2C)cc1	nt	nt	i	i	11µM	?
CCn1c(C)nc2cc(C(=O)N/N=C/c3ccccc3C)ccc21	i	i	i	i	i	i
COc1ccc(Br)c2c1-c1nc(NC(=O)c3ccccc3SC)sc1C2	?	i	nt	nt	?	?
COc1ccc(Cl)cc1C=CC=Nc1ccccc1O	?	i	i	i	23µM	18µM
CN1C(=O)Cc2cc(S(=O)(=O)CCC(=O)N3CCN(c4ccccc4F)CC3)ccc21	i	i	nt	nt	?	i
COc1ccccc1N1CCN(C(=O)Cn2cnc3onc(-c4ccc(F)cc4)c3c2=O)CC1	i	i	nt	nt	?	23µM
COc1cc(/C=C2\SC(=S)N(CCC(=O)Nc3cccc(O)c3)C2=O)cc(OC)c1OC	12.6µM	i	?	?	?	16.4µM
O=C1c2ccccc2-c2c1c1ccccc1c(=O)n2-c1ccccc1	i	i	i	i	11.6µM	11.6µM
NC(=O)CN1C(=O)C(=O)N(Cc2cccc(C(F)(F)F)c2)C1=O	i	i	i	i	i	i
O=C(CC1SC(=NCc2ccccc2)NC1=O)Nc1ccccc1 (configuration not stated)	i	i	i	i	i	i
COc1ccc2c(c1)[nH]c1c(=O)n(CCN(C)C)cnc12	i	i	i	i	i	i
CC(=O)N1CCC(C(=O)N2c3ccccc3N=C(c3ccc4c(c3)OCO4)C2C(=O)Nc2c(C)cccc2C)CC1 (configuration not stated)	nt	nt	i	i	?	?
CCOC(=O)c1cc(C)n(CC2CCC(C(=O)Nc3cccc(Cl)c3)CC2)c1C (configuration not stated)	?	i	nt	nt	?	16.4µM
COc1ccc(-n2c(SCC(=O)NCc3ccccc3)nc3n[nH]c(C)c3c2=N)cc1	i	i	nt	nt	6.51µM	6.51µM
CNC(=O)[C@H]1O[C@@H](n2cnc3c(NCc4cccc(I)c4)ncnc32)[C@H](O)[C@@H]1O	i	i	i	i	?	16µM!
CCCOc1ccc(C(=O)CCCC(=O)c2ccc(OCCC)cc2)cc1	i	i	i	i	i	i
CC(C)CN(CC(C)C)CC(O)COc1ccc([N+](=O)[O-])cc1 (configuration not stated)	i	i	i	i	?	18µM
Cl/C(=C\n1cncn1)c1ccc(Cl)cc1Cl	nt	nt	nt	nt	i	?
COc1ccc(CCNC(=O)c2ccc(CNS(=O)(=O)c3ccccc3)cc2)cc1OC	i	i	i	i	18µM	16µM
CN(C)c1ccc(CNC(=O)c2ccc(Cn3c(=O)c4cccn4c4cccnc43)cc2)cc1	i	i	nt	nt	?	0.21µM
NC(=O)CN1CCN(S(=O)(=O)c2ccc(Br)cc2)CC1	i	i	i	i	i	i
